From PubChem BioAssay (NCI)
About 83,000 compounds went through this panel and 20% of them were active in at least one assay; those are over-represented in the sample as a whole.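 The test compound was applied at a single concentration to cells in 96-well plates for 48 hours, and percent growth was recorded.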 Activity calls are given as the source filed them. How the source made its calls: active means growth percent below 10; inactive means the rest.

What was measured:
Experiment in all cases: NCI-60 one-dose screen, 48 h (100 = growth as untreated, 0 = no growth, -100 = all killed)
Conditions in all cases: 10 µM unless noted
T-47D breast = tested on: T-47D breast
BT-549 breast = tested on: BT-549 breast
MDA-MB-435 melanoma = tested on: MDA-MB-435 melanoma
SW-620 colon = tested on: SW-620 colon
MCF7 breast = tested on: MCF7 breast
HCT-116 colon = tested on: HCT-116 colon
HCC-2998 colon = tested on: HCC-2998 colon
KM12 colon = tested on: KM12 colon

Measured: growth

N=C(N)c1ccc(-c2ccc(-c3ccccc3)o2)cc1
active: T-47D breast -46% | MDA-MB-435 melanoma -91.2% | SW-620 colon -75.7% | MCF7 breast -57.2% | HCT-116 colon -100% | HCC-2998 colon -74.5% | KM12 colon -80.3%
inactive: BT-549 breast 40.8%

O=C1/C(=C/c2cccc(F)c2)CN(C(=O)C(Cl)Cl)C/C1=C\c1cccc(F)c1
active: T-47D breast -26.5% | BT-549 breast -81.1% | MDA-MB-435 melanoma -90.2% | SW-620 colon -63.2% | MCF7 breast -46.7% | HCT-116 colon -82.8% | HCC-2998 colon -86.5% | KM12 colon -74.3%

COc1c(B(O)O)cccc1-c1cc(C)c2c(ccc3[nH]ncc32)n1
inactive: T-47D breast 84.1% | BT-549 breast 23.1% | MDA-MB-435 melanoma 92% | SW-620 colon 63.5% | MCF7 breast 71.8% | HCT-116 colon 41.7% | HCC-2998 colon 105% | KM12 colon 83.1%

CC1CCN(CCOc2ccc(CNc3ccc4nc(CCC5CCCCC5)[nH]c4c3)cc2)CC1
active: T-47D breast -32.8% | MDA-MB-435 melanoma -43.4% | MCF7 breast 5.38% | HCC-2998 colon -50.5%
inactive: BT-549 breast 68.4% | SW-620 colon 13.9% | HCT-116 colon 13.7% | KM12 colon 44%

Nc1ncnc2c1C(c1ccc(Br)cc1)c1sc3c(F)cccc3c1O2 (stereo not drawn)
inactive: T-47D breast 74.9% | BT-549 breast 100% | MDA-MB-435 melanoma 107% | SW-620 colon 94.5% | MCF7 breast 55.9% | HCT-116 colon 95% | HCC-2998 colon 120% | KM12 colon 91.8%

Cc1cccc(CNc2c3ccccc3nc3ccccc23)c1
active: MCF7 breast 6.23% | HCT-116 colon 9.81% | HCC-2998 colon 3.58%
inactive: T-47D breast 25.3% | BT-549 breast 67.3% | MDA-MB-435 melanoma 29.1% | SW-620 colon 17.2% | KM12 colon 25.6%

Cc1c(-c2ccc(O)cc2)n(Cc2ccc(OCCN3CCCCCC3)cc2)c2ccc(O)cc12
inactive: T-47D breast 58.4% | BT-549 breast 84% | MDA-MB-435 melanoma 79.6% | SW-620 colon 66.3% | MCF7 breast 11.6% | HCT-116 colon 59.1% | HCC-2998 colon 114% | KM12 colon 73.4%

CN1CCc2nc3sc(C(N)=O)c(N)c3c(-c3cccs3)c2C1
active: HCT-116 colon 4.02% | KM12 colon 6.55%
inactive: T-47D breast 42.9% | BT-549 breast 10.7% | MDA-MB-435 melanoma 29.6% | SW-620 colon 35% | MCF7 breast 12.6% | HCC-2998 colon 53.5%

NC(N)=NCCCCCNc1noc(Cc2c[nH]c3cc(Br)ccc23)n1
inactive: T-47D breast 59.2% | BT-549 breast 66.5% | MDA-MB-435 melanoma 87.7% | SW-620 colon 92.2% | MCF7 breast 77.2% | HCT-116 colon 77.2% | HCC-2998 colon 76.1% | KM12 colon 45.1%

COc1ccc(-c2ccc(-c3ccc(C(=N)N)cc3)s2)cc1Cl
active: MDA-MB-435 melanoma -65.2% | SW-620 colon -71.9% | MCF7 breast -65.5% | HCT-116 colon -52.8% | HCC-2998 colon -37.8% | KM12 colon -73.2%
inactive: T-47D breast 42.6% | BT-549 breast 93.7%

C#CCOc1cccc(Nc2ncnc3ccc(NC(=O)C=C)cc23)c1
inactive: T-47D breast 39% | BT-549 breast 19.5% | MDA-MB-435 melanoma 43.8% | SW-620 colon 55.9% | MCF7 breast 47.6% | HCT-116 colon 32.8% | HCC-2998 colon 84.6% | KM12 colon 60.4%

CC(C)c1ccc(-n2c(=S)[nH]c3sc4cc(O)ccc4c3c2=O)cc1
inactive: T-47D breast 105% | BT-549 breast 91.4% | MDA-MB-435 melanoma 100% | SW-620 colon 96.9% | MCF7 breast 90.1% | HCT-116 colon 98.4% | HCC-2998 colon 103% | KM12 colon 105%

CCN(CC)CC(O)COc1c(Br)c(Br)c(Br)c2c1OC(C)(C)C2 (stereo not drawn)
active: MDA-MB-435 melanoma 1.3% | SW-620 colon -65.9%
inactive: T-47D breast 69.5% | BT-549 breast 95.6% | MCF7 breast 73.2% | HCT-116 colon 45.5% | HCC-2998 colon 76% | KM12 colon 53.8%

Ic1ccc(OCCCCn2ccnc2)cc1
inactive: T-47D breast 77.6% | BT-549 breast 88.4% | MDA-MB-435 melanoma 73% | SW-620 colon 58.1% | MCF7 breast 89.7% | HCT-116 colon 65.9% | HCC-2998 colon 68.1% | KM12 colon 97.6%

O=S(=O)(NCCCNc1nccc(-c2c(-c3ccc(F)c(O)c3)nc3sccn23)n1)c1ccccc1
inactive: T-47D breast 64.8% | BT-549 breast 91.1% | MDA-MB-435 melanoma 29.3% | SW-620 colon 56.2% | MCF7 breast 58.5% | HCT-116 colon 30.6% | HCC-2998 colon 78.2% | KM12 colon 64.6%

Fc1cc2c(cc1Cl)N(c1ncnc3ccc(-c4ccc5n[nH]nc5c4)cc13)CC2
inactive: T-47D breast 65.5% | BT-549 breast 88.2% | MDA-MB-435 melanoma 92.4% | SW-620 colon 96.9% | MCF7 breast 80.3% | HCT-116 colon 96.7% | HCC-2998 colon 92.1% | KM12 colon 97.7%

Nc1n[nH]c2ccc([C@H]3[C@@H]4C5CCC(C5)[C@@H]4c4c(ccc5[nH]ncc45)N3S(=O)(=O)C3CC3)cc12 (stereo partly drawn)
active: BT-549 breast -2.63% | MDA-MB-435 melanoma -35.3% | HCT-116 colon 4.97% | KM12 colon 7.27%
inactive: T-47D breast 64.6% | SW-620 colon 21.9% | MCF7 breast 13.1% | HCC-2998 colon 18.4%

O=c1[nH]c(-c2ccccc2)nc2sc3cc(O)ccc3c12
inactive: T-47D breast 93% | BT-549 breast 82.3% | MDA-MB-435 melanoma 85.9% | SW-620 colon 101% | MCF7 breast 73.8% | HCT-116 colon 92.5% | HCC-2998 colon 95.9% | KM12 colon 87.6%

COc1cc2c(c(OC)c1OC)CCC(c1cccc(NC(=O)c3ccc(Br)cc3)c1)O2 (stereo not drawn)
inactive: T-47D breast 40.4% | BT-549 breast 87.5% | MDA-MB-435 melanoma 69.1% | SW-620 colon 91.5% | MCF7 breast 73.2% | HCT-116 colon 71.9% | HCC-2998 colon 102% | KM12 colon 91.1%

O=C1Nc2ccc(C(=O)O)cc2/C1=N/c1nnc(Sc2ccccc2)s1
inactive: T-47D breast 103% | BT-549 breast 123% | MDA-MB-435 melanoma 102% | SW-620 colon 103% | MCF7 breast 101% | HCT-116 colon 104% | HCC-2998 colon 112% | KM12 colon 99.9%

CCOC(=O)C1=C(N)Oc2c(sc3c(F)cccc23)C1c1ccc(O)cc1 (stereo not drawn)
active: MDA-MB-435 melanoma 5.63%
inactive: T-47D breast 26.5% | BT-549 breast 23.3% | SW-620 colon 31.1% | MCF7 breast 14.9% | HCT-116 colon 26% | HCC-2998 colon 38% | KM12 colon 24%

O=[N+]([O-])c1ccc(O)cc1Br
inactive: T-47D breast 96.8% | BT-549 breast 91.2% | MDA-MB-435 melanoma 100% | SW-620 colon 104% | MCF7 breast 92.9% | HCT-116 colon 95.4% | HCC-2998 colon 103% | KM12 colon 101%

O=C(CSc1nc2ccc([N+](=O)[O-])cc2[nH]1)Nc1ccc([N+](=O)[O-])cc1
inactive: MDA-MB-435 melanoma 14.3% | SW-620 colon 31.9% | MCF7 breast 16% | HCC-2998 colon 31.1% | KM12 colon 21.8%
active: T-47D breast 3.64% | BT-549 breast 7.77% | HCT-116 colon 9.88%

O=C1c2c(c3c4ccccc4[nH]c3c3ccc4ccccc4c23)C(=O)N1CCN1CCNCC1
inactive: T-47D breast 55.8% | BT-549 breast 93.5% | MDA-MB-435 melanoma 80.9% | MCF7 breast 23% | HCC-2998 colon 73.7% | KM12 colon 36.3%
active: SW-620 colon -54.9% | HCT-116 colon -81.3%

COC(=O)c1c2c(c(C)[n+]([O-])c1C)C(=O)C(NCc1cccc(OC)c1)=CC2=O
active: MDA-MB-435 melanoma -70.6% | SW-620 colon 7.85% | MCF7 breast 0.247% | HCT-116 colon 1.61%
inactive: T-47D breast 11.5% | BT-549 breast 57.5% | HCC-2998 colon 22.3% | KM12 colon 22%

C#CCOc1cccc(Nc2ncnc3cc(NC(=O)C=C)ccc23)c1
active: T-47D breast 8.13% | BT-549 breast 7.82% | MDA-MB-435 melanoma -1.49% | HCT-116 colon 2.37%
inactive: SW-620 colon 12.1% | MCF7 breast 20.4% | HCC-2998 colon 60.7% | KM12 colon 24.6%

C1CCC([PH+](C2CCCCC2)C2CCCCC2[PH+](C2CCCCC2)C2CCCCC2)CC1.[Au].[CH-]1CCCCC1C1CCCC[N-]1 (stereo not drawn)
active: T-47D breast -45.3% | BT-549 breast -40.4% | MDA-MB-435 melanoma -63.1% | SW-620 colon -76.4% | MCF7 breast -30.5% | HCT-116 colon -40.5% | HCC-2998 colon -90.1% | KM12 colon -85.2%

COc1ccc(-c2nn(-c3cccc(Cl)c3)cc2-c2cc(-c3ccc(Br)cc3)nc(N)n2)cc1
inactive: T-47D breast 66.2% | BT-549 breast 114% | MDA-MB-435 melanoma 99.6% | SW-620 colon 100% | MCF7 breast 57.4% | HCT-116 colon 91.5% | HCC-2998 colon 104% | KM12 colon 93.4%

N#CC1=C(N)Oc2c(sc3c(Br)cccc23)C1c1ccc(Cl)cc1 (stereo not drawn)
active: MDA-MB-435 melanoma -23.2%
inactive: T-47D breast 26.3% | BT-549 breast 41% | SW-620 colon 27.3% | MCF7 breast 10% | HCT-116 colon 13.7% | HCC-2998 colon 10.9% | KM12 colon 26.4%

CCSc1oc(-c2ccccc2)nc1[P+](c1ccccc1)(c1ccccc1)c1ccccc1
active: T-47D breast 1.87% | BT-549 breast -10.9% | MDA-MB-435 melanoma 3.45% | MCF7 breast 4.96% | HCT-116 colon 2.27% | KM12 colon -16.2%
inactive: SW-620 colon 10.8% | HCC-2998 colon 14.5%

O=C(Nc1nc(-c2ccc(Cl)cc2)nc2c1sc(=S)n2-c1ccccc1)C(F)(F)F
active: T-47D breast -14.8% | HCT-116 colon 3.7%
inactive: BT-549 breast 28.3% | MDA-MB-435 melanoma 50.6% | SW-620 colon 34.3% | MCF7 breast 57.1% | HCC-2998 colon 68.4% | KM12 colon 32.8%
